Source: PubChem BioAssay (Tox21)
Results filed as inconclusive are left out. A call without a number means that no potency is given here. Activity calls are given as the source filed them. Unless noted, calls follow the shape of the dose curve; as a rule, active = well fitted curve in the direction sought with a large enough effect in the repeat runs; inconclusive = weak or mixed curves; inactive = no such curve, though single readings can be large; an effect the other way counts as inactive or inconclusive.

Columns and labels:
[1] = qHTS assay to identify small molecule antagonists of the estrogen related receptor (ERR) signaling pathway from Tox21 library - cell viability counter screen (AID 1224834); also: nearly all actives have a fitted effect of over 30% in size
Outline: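 Seeded ERR cells were rested 6 h at 37 C/5% CO2 before compounds, positive and negative controls or DMSO were added. Incubation continued for 17.5 h, and viability was then quantified by CellTiter-Fluor fluorescence.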

[2] = biological target: Luciferin 4-monooxygenase (Photinus pyralis) (UniProt P08659); assay: qHTS assay to identify small molecule inhibitors of firefly luciferase (AID 1224835); also: nearly all actives have a fitted effect of over 25% in size; also: potency is read from the fitted curve at half-maximal effect
Outline: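 Biochemical qHTS: compounds run as interplate titrations against purified firefly enzyme, with D-luciferin and ATP each at its KM concentration. Light output recorded by CCD imaging.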

[3] = qHTS assay to identify small molecule agonists of the constitutive androstane receptor (CAR) signaling pathway - cell viability counter screen (AID 1224836); also: series mostly up to about 92 µM; nearly all actives have a fitted effect of over 45% in size
Outline: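 Viability read-out: CellTiter-Fluor fluorescence after 23 h compound exposure at 37 C/5% CO2 in double-stable HepG2-CYP2B6-hCAR cells, with PK11195 present at 0.75 uM final; compounds tested in 15-point titration.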

[4] = qHTS assay to identify small molecule antagonists of the constitutive androstane receptor (CAR) signaling pathway - cell viability counter screen (AID 1224837); also: series mostly up to about 92 µM; nearly all actives have a fitted effect of over 45% in size
Outline: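 To flag cytotoxic false antagonists, HepG2 hCAR/CYP2B6-2.2kb cells were treated 23 hr with 15-concentration compound series and 50 nM CITCO at 37 C/5% CO2; CellTiter-Fluor fluorescence was the measured end point.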

[5] = biological target: Nuclear receptor subfamily 1 group I member 3 (Homo sapiens) (UniProt Q14994); assay: qHTS assay to identify small molecule antagonists of the constitutive androstane receptor (CAR) signaling pathway (AID 1224838);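 also: HepG2 cells stably expressing hCAR with CYP2B6 luciferase reporter stimulated by CITCO; nearly all actives have a fitted effect of over 40% in size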
Outline: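 Human hepatoma HepG2 cells expressing hCAR and a CYP2B6 promoter (2.2 kb) luciferase construct; compound titration (15 points) with 50 nM CITCO final, 24 h at 37 C/5% CO2; luminescence via ONE-Glo after 30 min at room temperature.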

[6] = biological target: Nuclear receptor subfamily 1 group I member 3 (Homo sapiens) (UniProt Q14994); assay: qHTS assay to identify small molecule agonists of the constitutive androstane receptor (CAR) signaling pathway (AID 1224839);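 also: HepG2 cells stably carrying human CAR and a CYP2B6 luciferase reporter; series mostly up to about 92 µM; nearly all actives have a fitted effect of over 15% in size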
Outline: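 Luminescence read-out (ONE-Glo, 30 min, room temperature) from double-stable HepG2-CYP2B6-hCAR cells exposed 24 h to 15-point compound series in presence of 0.75 uM PK11195 final.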

[7] = qHTS assay to identify small molecule antagonists of the estrogen related receptor signaling pathway with the pleiotropic PPARgamma coactivator (PGC) from Tox21 10K library - cell viability counter screen (AID 1224840; active = well fitted cell-killing curve with a large enough effect in the repeat runs, not every such curve was filed as active; also: nearly all actives have a fitted effect of over 40% in size)
Outline: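 Seeded PGC/ERR cells (2,000/well, 6 h, 37 C/5% CO2) get compound by pin tool; 17.5 h incubation at 37 C; CellTiter-Fluor added, 30 min, fluorescence measured.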

[8] = qHTS assay to identify small molecule antagonists of the estrogen related receptor signaling pathway with the pleiotropic PPARgamma coactivator (PGC) from Tox21 10K library (AID 1224841; call rule not given here; also: series mostly up to about 92 µM; actives are mostly falling curves and most rising ones were filed inactive; nearly all actives have a fitted effect of over 50% in size)
Outline: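 Test chemicals dissolved in DMSO were applied to pre-incubated (6 h) PGC/ERR cells at 2,000 cells/well for an 18 h, 37 C treatment; reporter luminescence was then read using One-Glo.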

[9] = qHTS assay to identify small molecule agonists of the estrogen related receptor signaling pathway with the pleiotropic PPARgamma coactivator (PGC) from Tox21 10K library (AID 1224842); also: nearly all actives have a fitted effect of over 15% in size
Outline: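 PGC/ERR reporter cell line, 2,000 cells per well, incubated 6 h at 37 C before 23 nL compound in DMSO was added. After 18 h at 37 C, One-Glo luminescence read following 30 min at room temperature.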

[10] = biological target: Thyrotropin receptor (Homo sapiens) (UniProt P16473); assay: qHTS assay to identify small molecule agonists of the thyroid stimulating hormone receptor (TSHR) signaling pathway (AID 1224843; calls by dose curve; also: nearly all actives have a fitted effect of over 45% in size; also: potency is read from the fitted curve at half-maximal effect)
Outline: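 Agonist-mode screen: TSHR HEK293 cells received test chemicals for half an hour at room temperature, then HTRF cAMP detection reagents for one hour prior to fluorescence measurement. Each chemical ran as a 15-concentration series, triplicated.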

[11] = qHTS assay to identify small molecule agonists of the hypoxia (HIF-1) signaling pathway - cell viability counter screen (AID 1224844; calls by dose curve; also: nearly all actives have a fitted effect of over 50% in size)
Outline: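 HRE-bla ME-180; 0.5% dFBS; cpd 17 h, 37C, 5% CO2; CellTiter-Glo lum., 30 min RT, post-FRET read, same wells.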

[12] = qHTS assay to identify small molecule agonists of H2AX (AID 1224845; active = well fitted activation curve with a large enough effect in the signal ratio in the repeat runs, not every such curve was filed as active; the % refers to the signal ratio)
Outline: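 Wild-type CHO-K1 cells, plated overnight, exposed 3hr at 37C to 15 concentrations (0.76% DMSO final). Lysed, then HTRF anti-pH2AX (S139) cryptate and anti-H2AX-d2 antibodies, 24 hr room temperature; 665/620 nm emission read.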

[13] = qHTS assay to identify small molecule agonists of H2AX - cell viability counter screen (AID 1224847; calls by dose curve; also: top concentration of the series differs between compounds; nearly all actives have a fitted effect of over 30% in size)
Outline: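 CHO-K1 wt, 1000 cells/well, o/n 37C; cpds 15 conc, 3 h 37C, 0.76% DMSO; CellTiter-Glo, 30 min RT, luminescence.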

[14] = qHTS assay to identify small molecule antagonists of the estrogen related receptor (ERR) signaling pathway from Tox21 library (AID 1224848); also: nearly all actives have a fitted effect of over 50% in size
Outline: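 Quantitative high-throughput format: ERR reporter cells (2,000/well) pre-incubated 6 h, treated 18 h at 37 C with compounds in DMSO alongside positive and negative controls, then read by ONE-Glo luminescence.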

[15] = qHTS assay to identify small molecule agonists of the estrogen related receptor (ERR) signaling pathway from Tox21 library (AID 1224849; calls by dose curve; also: nearly all actives have a fitted effect of over 15% in size)
Outline: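 Tox21 compounds tested for ERR agonism in an NTP reporter cell line: 18 h treatment at 37 C, then ONE-Glo luminescence.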

[16] = qHTS RealTime-Glo MT Cell Viability Assay in HepG2 cells - 24 hour (AID 1224867); also: nearly all actives have a fitted effect of over 50% in size
Outline: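 Luminescence read-out: viable HepG2 cells reduce a prosubstrate to a NanoLuc substrate, giving a signal proportional to live cell number. Reads taken at 0, 8, 16, 24, 32 and 40 h of compound exposure at 37 C.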

[17] = qHTS RealTime-Glo MT Cell Viability Assay in HEK293 cells - 32 hour (AID 1224868)
Outline: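 Nonlytic real-time viability readout: viable cells convert prosubstrate to NanoLuc substrate, giving luminescence proportional to live cell number. HEK293, 600 cells/well, compound added after 5 h, continuous culture at 37 C.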

[18] = A CellTox Green Cytotoxicity Assay to monitor cytotoxicity in HEK293 cells - 0 hour (AID 1224869); also: nearly all actives have a fitted effect of over 50% in size
Outline: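 Tox21 screen in HEK293: membrane-impermeant cyanine dye fluoresces on binding dead-cell DNA; compound pinned 5 h post-seeding, plates held at 37 C, signal read repeatedly through 40 h.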

[19] = qHTS RealTime-Glo MT Cell Viability Assay in HepG2 cells - 40 hour (AID 1224870); also: nearly all actives have a fitted effect of over 50% in size; also: potency is read from the fitted curve at half-maximal effect
Outline: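 HepG2 cells (600/well) mixed with RealTime-Glo MT reagent, settled 5 h at 37 C/5% CO2 before compound addition. Nonlytic NanoLuc luminescence from viable-cell prosubstrate reduction read repeatedly during 40 h treatment at 37 C.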

[20] = qHTS assay to identify small molecule agonists of the hypoxia (HIF-1) signaling pathway (AID 1224846; active = well fitted activation curve with a large enough effect in the signal ratio in the repeat runs, not every such curve was filed as active; the % refers to the signal ratio)
Outline: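 Reporter induction in HRE-bla ME-180 cells is taken as agonism: cells sit 5 hrs after plating, receive compounds or DMSO only, incubate 17 hrs at 37C under 5% CO2, and are loaded with CCF4-AM for beta-lactamase FRET measurement.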

Sequence of Thyrotropin receptor (Homo sapiens) (P16473 whole entry, looked up): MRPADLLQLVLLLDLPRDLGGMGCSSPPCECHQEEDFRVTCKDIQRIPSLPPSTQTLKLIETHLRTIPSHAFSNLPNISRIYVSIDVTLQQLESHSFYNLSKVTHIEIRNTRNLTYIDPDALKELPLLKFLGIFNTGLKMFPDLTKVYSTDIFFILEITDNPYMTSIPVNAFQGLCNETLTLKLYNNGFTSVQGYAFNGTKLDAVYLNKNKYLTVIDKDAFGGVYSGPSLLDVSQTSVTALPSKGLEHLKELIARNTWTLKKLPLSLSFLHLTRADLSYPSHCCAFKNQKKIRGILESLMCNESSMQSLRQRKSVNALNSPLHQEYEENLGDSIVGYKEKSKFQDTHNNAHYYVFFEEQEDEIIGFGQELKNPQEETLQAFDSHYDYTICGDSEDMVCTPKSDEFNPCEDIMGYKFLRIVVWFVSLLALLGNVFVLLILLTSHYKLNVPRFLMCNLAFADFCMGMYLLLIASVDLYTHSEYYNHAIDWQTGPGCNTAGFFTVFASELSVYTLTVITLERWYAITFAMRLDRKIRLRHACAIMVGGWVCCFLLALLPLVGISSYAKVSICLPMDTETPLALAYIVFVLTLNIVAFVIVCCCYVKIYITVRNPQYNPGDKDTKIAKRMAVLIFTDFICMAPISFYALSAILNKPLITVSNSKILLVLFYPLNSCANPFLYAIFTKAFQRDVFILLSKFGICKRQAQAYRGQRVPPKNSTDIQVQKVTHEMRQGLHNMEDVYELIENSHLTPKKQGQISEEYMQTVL
Sequence of Luciferin 4-monooxygenase (Photinus pyralis) (P08659 whole entry, looked up): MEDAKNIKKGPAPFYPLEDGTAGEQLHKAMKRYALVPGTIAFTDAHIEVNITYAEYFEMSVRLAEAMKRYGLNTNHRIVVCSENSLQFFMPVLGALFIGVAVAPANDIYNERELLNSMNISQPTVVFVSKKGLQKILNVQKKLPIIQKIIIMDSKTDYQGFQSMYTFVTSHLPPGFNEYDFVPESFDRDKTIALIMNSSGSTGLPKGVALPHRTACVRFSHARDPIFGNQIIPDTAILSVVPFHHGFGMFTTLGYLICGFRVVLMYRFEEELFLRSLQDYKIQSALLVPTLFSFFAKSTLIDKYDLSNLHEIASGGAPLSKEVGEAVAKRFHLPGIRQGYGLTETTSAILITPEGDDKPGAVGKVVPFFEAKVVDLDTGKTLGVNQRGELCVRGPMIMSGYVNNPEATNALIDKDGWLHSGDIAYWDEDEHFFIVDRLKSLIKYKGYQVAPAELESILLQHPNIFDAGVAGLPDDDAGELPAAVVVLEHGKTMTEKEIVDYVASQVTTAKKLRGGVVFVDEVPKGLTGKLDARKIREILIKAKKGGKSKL
Sequence of Nuclear receptor subfamily 1 group I member 3 (Homo sapiens) (Q14994 whole entry, looked up): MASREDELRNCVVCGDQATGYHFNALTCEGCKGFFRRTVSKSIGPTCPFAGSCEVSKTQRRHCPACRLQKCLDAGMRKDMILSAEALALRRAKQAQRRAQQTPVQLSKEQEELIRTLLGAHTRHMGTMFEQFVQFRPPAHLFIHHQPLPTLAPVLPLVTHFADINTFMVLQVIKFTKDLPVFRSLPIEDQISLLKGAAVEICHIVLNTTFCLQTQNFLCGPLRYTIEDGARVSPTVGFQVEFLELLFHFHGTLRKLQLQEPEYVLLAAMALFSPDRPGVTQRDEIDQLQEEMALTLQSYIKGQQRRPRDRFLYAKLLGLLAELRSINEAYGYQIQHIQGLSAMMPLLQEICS

SMILES | Potency [1] | Potency [2] | outcome [3] | outcome [4] | Potency [5] | Potency [6] | outcome [7] | Potency [8] | Potency [9] | Potency [10] | Potency [11] | Potency [12] | outcome [13] | Potency [14] | outcome [15] | outcome [16] | Potency [17] | outcome [18] | Potency [19] | outcome [20]
O=C(O)CC(C(=O)O)S(=O)(=O)O (stereo not drawn) | inactive | inactive | inactive | inactive | inactive | inactive | inactive | inactive | inactive | inactive | inactive | inactive | inactive | inactive | inactive | inactive | inactive | inactive | inactive | –
CN(C)C(=O)Oc1ccc[n+](C)c1 | inactive | inactive | inactive | inactive | inactive | inactive | inactive | – | inactive | inactive | inactive | inactive | inactive | inactive | inactive | inactive | inactive | inactive | inactive | –
CCCCOCCOC(=O)CCCCCCCCC(=O)OCCOCCCC | inactive | inactive | inactive | inactive | inactive | inactive | inactive | inactive | inactive | inactive | inactive | inactive | inactive | inactive | inactive | inactive | inactive | – | inactive | inactive
CC(=O)Oc1cccc(C)c1 | inactive | inactive | inactive | inactive | inactive | inactive | inactive | inactive | inactive | inactive | inactive | inactive | inactive | inactive | inactive | inactive | inactive | inactive | inactive | inactive
CCCO[Si](OCCC)(OCCC)OCCC | inactive | inactive | inactive | inactive | inactive | inactive | inactive | inactive | inactive | inactive | inactive | – | – | inactive | inactive | inactive | inactive | – | inactive | inactive
CNCC(O)c1ccc(O)c(O)c1 (stereo not drawn) | inactive | inactive | inactive | inactive | inactive | inactive | inactive | inactive | – | 2.98 µM (active) | inactive | – | inactive | inactive | – | inactive | inactive | inactive | inactive | –
CCOC(=O)CCC(=O)OCC | inactive | inactive | inactive | inactive | inactive | inactive | inactive | inactive | inactive | inactive | inactive | inactive | inactive | inactive | inactive | – | inactive | inactive | inactive | inactive
CCCCCC(=O)OCCc1ccccc1 | inactive | 15.9 µM (active) | inactive | inactive | inactive | inactive | inactive | inactive | inactive | inactive | inactive | inactive | inactive | inactive | inactive | inactive | inactive | – | inactive | –
C=COCC1CCC(COC=C)CC1 (stereo not drawn) | inactive | inactive | inactive | inactive | inactive | inactive | inactive | inactive | inactive | inactive | inactive | inactive | inactive | inactive | inactive | inactive | inactive | inactive | inactive | inactive
CCOC(=O)COC(=O)c1ccccc1C(=O)OCC | inactive | inactive | inactive | inactive | inactive | inactive | inactive | inactive | inactive | inactive | inactive | inactive | inactive | inactive | inactive | – | inactive | – | inactive | inactive
C[C@H]1C[C@H]2[C@@H]3CCC4=CC(=O)C=C[C@]4(C)[C@H]3C(=O)C[C@]2(C)[C@@]1(O)C(=O)CO | inactive | inactive | inactive | inactive | inactive | inactive | inactive | inactive | inactive | inactive | inactive | inactive | inactive | inactive | inactive | – | inactive | inactive | inactive | inactive
CC(=O)c1ccccc1[N+](=O)[O-] | inactive | inactive | inactive | inactive | inactive | inactive | inactive | inactive | inactive | inactive | inactive | inactive | inactive | inactive | inactive | inactive | inactive | inactive | inactive | inactive
CC1=C(C/C=C(\C)CCC[C@H](C)CCC[C@H](C)CCCC(C)C)C(=O)c2ccccc2C1=O | inactive | inactive | inactive | inactive | inactive | inactive | inactive | inactive | inactive | inactive | inactive | inactive | inactive | inactive | inactive | inactive | – | – | inactive | inactive
COc1ccc2cc1Oc1cc3c(cc1OC)CC[N+](C)(C)[C@H]3Cc1ccc(cc1)Oc1c(OC)c(OC)cc3c1[C@@H](C2)[N+](C)(C)CC3 | inactive | inactive | inactive | inactive | inactive | inactive | inactive | – | inactive | inactive | inactive | inactive | inactive | inactive | inactive | – | inactive | inactive | 16.9 µM (active) | –
